# Source: PubChem BioAssay AID1159580 (chemical genetic matrix, 2015)
# The whole screen tested about 5,500 compounds, of which about 2,000 (36%) were called active. Another 18% or so got no clear call; they are omitted. Some of the results follow. Unmarked numbers belong to inactive results. Cut-off read from the data, not from the text of the source: active = normalized growth mostly below about 0.91 (no sharp cut-off); inconclusive = no clear call, values can overlap the other calls; inactive = mostly above about 0.92.
# Test: chemical genetic growth profiling, strain panel (AID 1159580);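 note: tested at 20 µM; growth read once vehicle control cultures reached saturation at 30 °C; 1 = growth at the plate median or of vehicle wells; lower values mean less growth of the strain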
# Settings: growth OD
# [1] = S. cerevisiae deletion strains, locus YDL101C, strain DUN1, active compounds read low
# [2] = S. cerevisiae deletion strains, locus YHR030C, strain SLT2, active compounds read low
# [3] = S. cerevisiae deletion strains, locus YAL013W, strain DEP1, active compounds read low
# [4] = S. cerevisiae deletion strains, locus YDR150W, strain NUM1, active compounds read low
# [5] = S. cerevisiae deletion strains, locus YJR075W, strain HOC1, active compounds read low
# [6] = S. cerevisiae deletion strains, locus YNL153C, strain GIM3, active compounds read low
# [7] = S. cerevisiae deletion strains, locus YNL322C, strain KRE1, active compounds read low
# [8] = S. cerevisiae deletion strains, locus YPL241C, strain CIN2, active compounds read low
structure (smiles),measurement,setting,value
O=[N+]([O-])c1ccc(NCc2ccc(Cl)c(Cl)c2)nc1,normalized growth,"S. cerevisiae deletion strains, locus YAR019C, strain CDC15, active compounds read low",0.931
same,normalized growth,"S. cerevisiae deletion strains, locus YBL105C, strain PKC1, active compounds read low",0.936
same,normalized growth,"S. cerevisiae deletion strains, locus YBR135W, strain CKS1, active compounds read low",0.936
same,normalized growth,"S. cerevisiae deletion strains, locus YBR136W, strain MEC1, active compounds read low",0.944
same,normalized growth,"S. cerevisiae deletion strains, locus YBR160W, strain CDC28, active compounds read low",0.941
same,normalized growth,"S. cerevisiae deletion strains, locus YDL017W, strain CDC7, active compounds read low",0.946
same,normalized growth,"S. cerevisiae deletion strains, locus YDL028C, strain MPS1, active compounds read low",0.946
same,normalized growth,[1],0.925
same,normalized growth,"S. cerevisiae deletion strains, locus YDL108W, strain KIN28, active compounds read low",0.942
same,normalized growth,"S. cerevisiae deletion strains, locus YDL132W, strain cdc53, active compounds read low",0.919
same,normalized growth,"S. cerevisiae deletion strains, locus YDL214C, strain PRR2, active compounds read low",0.857
same,normalized growth,"S. cerevisiae deletion strains, locus YDR052C, strain DBF4, active compounds read low",0.953
same,normalized growth,"S. cerevisiae deletion strains, locus YDR054C, strain cdc34, active compounds read low",0.918
same,normalized growth,"S. cerevisiae deletion strains, locus YDR226W, strain ADK1, active compounds read low",0.937
same,normalized growth,"S. cerevisiae deletion strains, locus YDR477W, strain SNF1, active compounds read low",0.882
same,normalized growth,"S. cerevisiae deletion strains, locus YER123W, strain YCK3, active compounds read low",0.862
same,normalized growth,"S. cerevisiae deletion strains, locus YER133W, strain GLC7, active compounds read low",0.842
same,normalized growth,"S. cerevisiae deletion strains, locus YFL009W, strain cdc4, active compounds read low",0.923
same,normalized growth,"S. cerevisiae deletion strains, locus YFL029C, strain CAK1, active compounds read low",0.931
same,normalized growth,"S. cerevisiae deletion strains, locus YFR003C, strain YPI1, active compounds read low",0.944
same,normalized growth,"S. cerevisiae deletion strains, locus YFR019W, strain FAB1, active compounds read low",0.907
same,normalized growth,"S. cerevisiae deletion strains, locus YFR028C, strain CDC14, active compounds read low",0.917
same,normalized growth,"S. cerevisiae deletion strains, locus YGR040W, strain KSS1, active compounds read low",0.884
same,normalized growth,"S. cerevisiae deletion strains, locus YGR052W, strain FMP48, active compounds read low",0.861
same,normalized growth,"S. cerevisiae deletion strains, locus YGR092W, strain DBF2, active compounds read low",0.852
same,normalized growth,[2],0.733 (active)
same,normalized growth,"S. cerevisiae deletion strains, locus YHR079C, strain IRE1, active compounds read low",0.78
same,normalized growth,"S. cerevisiae deletion strains, locus YHR082C, strain KSP1, active compounds read low",0.906
same,normalized growth,"S. cerevisiae deletion strains, locus YHR205W, strain SCH9, active compounds read low",0.81
same,normalized growth,"S. cerevisiae deletion strains, locus YIL147C, strain SLN1, active compounds read low",0.94
same,normalized growth,"S. cerevisiae deletion strains, locus YJL095W, strain BCK1, active compounds read low",0.774
same,normalized growth,"S. cerevisiae deletion strains, locus YJL128C, strain PBS2, active compounds read low",0.839
same,normalized growth,"S. cerevisiae deletion strains, locus YJL157C, strain FAR1, active compounds read low",0.883
same,normalized growth,"S. cerevisiae deletion strains, locus YJR016C, strain ILV3, active compounds read low",0.939
same,normalized growth,"S. cerevisiae deletion strains, locus YJR066W, strain TOR1 (second series), active compounds read low",0.892
same,normalized growth,"S. cerevisiae deletion strains, locus YJR066W, strain TOR1, active compounds read low",0.898
same,normalized growth,"S. cerevisiae deletion strains, locus YKL048C, strain ELM1, active compounds read low",0.913
same,normalized growth,"S. cerevisiae deletion strains, locus YKL067W, strain YNK1, active compounds read low",0.891
same,normalized growth,"S. cerevisiae deletion strains, locus YKL101W, strain HSL1, active compounds read low",0.875
same,normalized growth,"S. cerevisiae deletion strains, locus YKL193C, strain SDS22, active compounds read low",0.935
same,normalized growth,"S. cerevisiae deletion strains, locus YKL203C, strain TOR2, active compounds read low",0.948
same,normalized growth,"S. cerevisiae deletion strains, locus YLR113W, strain HOG1, active compounds read low",0.657 (active)
same,normalized growth,"S. cerevisiae deletion strains, locus YLR133W, strain CKI1, active compounds read low",0.911
same,normalized growth,"S. cerevisiae deletion strains, locus YLR403W, strain SFP1, active compounds read low",0.865
same,normalized growth,"S. cerevisiae deletion strains, locus YML070W, strain DAK1, active compounds read low",0.854
same,normalized growth,"S. cerevisiae deletion strains, locus YMR001C, strain CDC5, active compounds read low",0.938
same,normalized growth,"S. cerevisiae deletion strains, locus YMR205C, strain PFK2 (second series), active compounds read low",0.875
same,normalized growth,"S. cerevisiae deletion strains, locus YMR277W, strain FCP1, active compounds read low",0.932
same,normalized growth,"S. cerevisiae deletion strains, locus YNL006W, strain LST8, active compounds read low",0.916
same,normalized growth,"S. cerevisiae deletion strains, locus YNL020C, strain ARK1, active compounds read low",0.893
same,normalized growth,"S. cerevisiae deletion strains, locus YNL161W, strain CBK1, active compounds read low",0.93
same,normalized growth,"S. cerevisiae deletion strains, locus YNL183C, strain NPR1, active compounds read low",0.934
same,normalized growth,"S. cerevisiae deletion strains, locus YNL207W, strain RIO2, active compounds read low",0.937
same,normalized growth,"S. cerevisiae deletion strains, locus YNL222W, strain SSU72, active compounds read low",0.927
same,normalized growth,"S. cerevisiae deletion strains, locus YNL307C, strain MCK1 (second series), active compounds read low",0.91
same,normalized growth,"S. cerevisiae deletion strains, locus YOL078W, strain AVO1, active compounds read low",0.926
same,normalized growth,"S. cerevisiae deletion strains, locus YOL136C, strain PFK27, active compounds read low",0.864
same,normalized growth,"S. cerevisiae deletion strains, locus YOR061W, strain CKA2, active compounds read low",0.884
same,normalized growth,"S. cerevisiae deletion strains, locus YOR119C, strain RIO1, active compounds read low",0.949
same,normalized growth,"S. cerevisiae deletion strains, locus YOR231W, strain MKK1, active compounds read low",0.87
same,normalized growth,"S. cerevisiae deletion strains, locus YOR329C, strain SCD5, active compounds read low",0.933
same,normalized growth,"S. cerevisiae deletion strains, locus YPL031C, strain PHO85, active compounds read low",0.88
same,normalized growth,"S. cerevisiae deletion strains, locus YPL153C, strain RAD53, active compounds read low",0.895
same,normalized growth,"S. cerevisiae deletion strains, locus YPL204W, strain HRR25, active compounds read low",0.869
same,normalized growth,"S. cerevisiae deletion strains, locus YPL209C, strain IPL1, active compounds read low",0.943
same,normalized growth,"S. cerevisiae deletion strains, locus YPL256C, strain CLN2, active compounds read low",0.763 (active)
same,normalized growth,"S. cerevisiae deletion strains, locus YPR025C, strain CCL1, active compounds read low",0.93
same,normalized growth,"S. cerevisiae deletion strains, locus YPR106W, strain ISR1, active compounds read low",0.918
same,normalized growth,"S. cerevisiae deletion strains, locus YPR111W, strain DBF20, active compounds read low",0.909
same,normalized growth,"S. cerevisiae deletion strains, strain NNK1, active compounds read low",0.891
same,normalized growth,"S. cerevisiae deletion strains, strain TSCII, active compounds read low",0.93
Nc1nc(SCc2ccc([N+](=O)[O-])cc2)c2ncn([C@@H]3O[C@H](CO)[C@H](O)C3O)c2n1 (stereo partly specified),normalized growth,[3],1.01
same,normalized growth,"S. cerevisiae deletion strains, locus YAL040C, strain CLN3, active compounds read low",1.02
same,normalized growth,"S. cerevisiae deletion strains, locus YCL061C, strain MRC1 (second series), active compounds read low",1
same,normalized growth,[4],0.994
same,normalized growth,"S. cerevisiae deletion strains, locus YER002W, strain NOP16, active compounds read low",1
same,normalized growth,"S. cerevisiae deletion strains, locus YGR229C, strain SMI1, active compounds read low",1.04
same,normalized growth,[5],0.995
same,normalized growth,[6],0.989
same,normalized growth,"S. cerevisiae deletion strains, locus YNL175C, strain NOP13, active compounds read low",0.996
same,normalized growth,"S. cerevisiae deletion strains, locus YNL197C, strain WHI3, active compounds read low",1
same,normalized growth,"S. cerevisiae deletion strains, locus YNL224C, strain SQS1, active compounds read low",1
same,normalized growth,[7],1.02
same,normalized growth,"S. cerevisiae deletion strains, locus YOR083W, strain WHI5 (second series), active compounds read low",0.998
same,normalized growth,[8],1
O=[N+]([O-])c1ccc(NCCCCCO)nc1,normalized growth,[3],0.988
same,normalized growth,"S. cerevisiae deletion strains, locus YBR229C, strain ROT2, active compounds read low",0.98
same,normalized growth,"S. cerevisiae deletion strains, locus YCL061C, strain MRC1, active compounds read low",0.977
same,normalized growth,[1],0.966
same,normalized growth,"S. cerevisiae deletion strains, locus YDL134C, strain PPH21, active compounds read low",0.998
same,normalized growth,[4],0.975
same,normalized growth,"S. cerevisiae deletion strains, locus YEL061C, strain CIN8, active compounds read low",1.03
same,normalized growth,"S. cerevisiae deletion strains, locus YGR078C, strain PAC10, active compounds read low",0.987
same,normalized growth,[2],0.974
same,normalized growth,"S. cerevisiae deletion strains, locus YHR087W, strain rtc3, active compounds read low",1.05
same,normalized growth,"S. cerevisiae deletion strains, locus YJL187C, strain SWE1, active compounds read low",1
same,normalized growth,"S. cerevisiae deletion strains, locus YJR043C, strain POL32, active compounds read low",0.981
same,normalized growth,[5],1.02
same,normalized growth,"S. cerevisiae deletion strains, locus YKL190W, strain CNB1, active compounds read low",1.01
same,normalized growth,"S. cerevisiae deletion strains, locus YLR039C, strain RIC1, active compounds read low",0.936
same,normalized growth,"S. cerevisiae deletion strains, locus YLR058C, strain SHM2 (second series), active compounds read low",0.993
same,normalized growth,"S. cerevisiae deletion strains, locus YLR085C, strain ARP6, active compounds read low",0.993
same,normalized growth,"S. cerevisiae deletion strains, locus YLR262C, strain YPT6, active compounds read low",1.01
same,normalized growth,"S. cerevisiae deletion strains, locus YML094W, strain GIM5, active compounds read low",1.04
same,normalized growth,"S. cerevisiae deletion strains, locus YMR219W, strain ESC1, active compounds read low",1.01
same,normalized growth,"S. cerevisiae deletion strains, locus YMR263W, strain SAP30, active compounds read low",0.999
same,normalized growth,"S. cerevisiae deletion strains, locus YMR307W, strain GAS1, active compounds read low",1.07
same,normalized growth,[6],0.986
same,normalized growth,"S. cerevisiae deletion strains, locus YNL298W, strain CLA4 (second series), active compounds read low",0.967
same,normalized growth,[7],0.992
same,normalized growth,"S. cerevisiae deletion strains, locus YNR030W, strain Alg12, active compounds read low",0.99
same,normalized growth,"S. cerevisiae deletion strains, locus YOL006C, strain TOP1, active compounds read low",0.955
same,normalized growth,"S. cerevisiae deletion strains, locus YPL055C, strain LGE1, active compounds read low",1.04
same,normalized growth,[8],0.974
same,normalized growth,"S. cerevisiae deletion strains, locus YPR135W, strain CTF4, active compounds read low",0.958
same,normalized growth,"S. cerevisiae strains, strain wild type, active compounds read low",0.996
